PPARg SRC3 recr = agonists of human PPARgamma SRC-3 coactivator recruitment; hit rate 0.26% among 200,000; biochemical PPARgamma/SRC-3 coactivator recruitment assay; activation, % at 8 µM; AID 731; P37231; in the data active = activation above about 23%
Target sequence (P37231 whole entry, looked up): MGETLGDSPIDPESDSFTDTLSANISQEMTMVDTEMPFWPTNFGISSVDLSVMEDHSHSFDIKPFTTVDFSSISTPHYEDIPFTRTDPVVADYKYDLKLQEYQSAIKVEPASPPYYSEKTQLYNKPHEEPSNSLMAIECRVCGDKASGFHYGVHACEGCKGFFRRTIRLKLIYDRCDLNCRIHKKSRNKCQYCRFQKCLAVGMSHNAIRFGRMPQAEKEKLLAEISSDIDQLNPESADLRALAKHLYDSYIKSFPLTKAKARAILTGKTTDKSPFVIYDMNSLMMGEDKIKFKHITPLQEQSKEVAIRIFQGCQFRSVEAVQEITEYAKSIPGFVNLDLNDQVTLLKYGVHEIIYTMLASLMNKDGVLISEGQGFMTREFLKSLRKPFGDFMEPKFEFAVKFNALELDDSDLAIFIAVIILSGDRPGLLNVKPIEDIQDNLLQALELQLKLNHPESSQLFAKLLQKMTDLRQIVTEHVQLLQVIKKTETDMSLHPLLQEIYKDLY
SRC1 TRFRET art = TR-FRET artefact, counter-screen to PPARgamma/SRC-1 agonist assay. hit rate 0.34% among 99,000. TR-FRET ratio at 8 µM. AID 1051. TR-FRET detection artefact counter-screen, emission ratio; active compounds read high; in the data active = TR-FRET ratio above about 2300
SRC2 TRFRET art = flags TR-FRET format artefacts in PPARgamma SRC-2 recruitment agonist screen | hit rate 0.4% among 200,000 | TR-FRET ratio at 8 µM | AID 1049 | TR-FRET artefact counter-screen; active compounds read high
PPARg SRC-2 ag = PPARgamma-driven SRC-2 recruitment agonism; PPARgamma LBD-SRC-2 recruitment, biochemical; activation, % at 8 µM; hit rate 0.34% among 200,000; AID 1032; in the data active = activation above about 22%
PPARg SRC-1 ag = promotes SRC-1 coactivator recruitment by human PPARgamma; P37231; PPARgamma-SRC-1 coactivator recruitment biochemical assay; activation, % at 8 µM; hit rate 0.41% among 200,000; in the data active = activation above about 19%
SRC3 TRFRET art = TR-FRET artefact, counter-screen to PPARgamma/SRC-3 agonist assay. PPARgamma/SRC-3 format; active compounds read high. TR-FRET ratio at 8 µM. hit rate 0.39% among 99,000
PPARg SRC2 ag = human PPARgamma SRC-2 recruitment agonism, confirmation; shares compounds with PPARg SRC3 recr; biochemical SRC-2 recruitment by PPARgamma; activation, % at 8 µM; hit rate 52% among 790; AID 1297; in the data active = activation above about 22%
PPARg SRC1 conf = human PPARgamma SRC-1 recruitment agonism, confirmation. shares compounds with PPARg SRC3 recr. PPARgamma–SRC-1 coactivator recruitment biochemical assay. activation, % at 8 µM. hit rate 43% among 790; in the data active = activation above about 20%
PPARg SRC3 ag = human PPARgamma SRC-3 recruitment agonism, confirmation; shares compounds with PPARg SRC3 recr; biochemical PPARgamma-SRC-3 coactivator recruitment, agonist mode; activation, % at 8 µM; hit rate 29% among 790; in the data active = activation above about 24%
Of the large screens only hits and unclear results are named; the others gave an inactive call (follow-up assays come after a bar, where shown). In the library only some 0.84% were active in any assay of this set; here they are far more common. Cut-off read from the data, not from the text of the source, unless noted: active = TR-FRET ratio above about 2000; inactive = the rest.

N#C/C(=C\c1ccc(N2CCOCC2)o1)C(=O)NCC1CCCO1 (stereo unspecified)	SRC2 TRFRET art 2010, PPARg SRC-1 ag 20 | PPARg SRC2 ag inactive | PPARg SRC1 conf inactive | PPARg SRC3 ag inactive
CC(C)c1ccc(NC(=O)c2snc3ccc(Cl)cc23)cc1	none
Cn1cc(Cl)c(-c2n[nH]c(=S)n2-c2ccccc2)n1	SRC1 TRFRET art 2497, SRC2 TRFRET art 2159, PPARg SRC-2 ag 35, PPARg SRC-1 ag 30, SRC3 TRFRET art 2184 | PPARg SRC2 ag 27 | PPARg SRC1 conf inactive | PPARg SRC3 ag inactive
Cc1cc(C)n(CCc2nc(-c3ccco3)cs2)n1	none (no result: SRC1 TRFRET art, SRC3 TRFRET art)
CC1=CC(C)(C)[N+](C)=CN1c1ccccc1	none
Cc1ccc(Sc2c(C=O)c3ccccc3n2C)cc1	none (no result: SRC1 TRFRET art, SRC3 TRFRET art)
O=C1CCCC(=O)C1C(=O)C1CCN(S(=O)(=O)c2ccccc2)CC1	none
O=C(Cc1ccc(-n2c(=O)c3sccc3n(CC(=O)Nc3ccccc3F)c2=O)cc1)NCc1ccco1	none
COc1cccc(NC(=O)CSc2c3c(nc4ccccc24)CCCC3)c1	SRC1 TRFRET art 2392, PPARg SRC-1 ag 21 | PPARg SRC2 ag 22 | PPARg SRC1 conf inactive | PPARg SRC3 ag inactive
OCCSc1ncnc2c1oc1ccccc12	PPARg SRC-2 ag 23 (no result: SRC1 TRFRET art, SRC3 TRFRET art) | PPARg SRC2 ag 28 | PPARg SRC1 conf 22 | PPARg SRC3 ag inactive
COc1ccc(C2=NN(CN3C(=O)C(=O)c4ccccc43)C(c3ccc(OC)cc3)C2)cc1 (stereo unspecified)	none
CCOC(=O)c1c(NC(=O)Cc2cccs2)sc(C(=O)NC2CCCCC2)c1C	none (no result: SRC1 TRFRET art, SRC3 TRFRET art)
Cc1ccc2cc(C#N)c(N3CCCN(C(=O)C4CCCO4)CC3)nc2c1 (stereo unspecified)	none (no result: SRC1 TRFRET art, SRC3 TRFRET art)
COc1ccc(OCC(=O)Nc2cc(-c3nn4c(C)nnc4s3)ccc2C)cc1	PPARg SRC-1 ag 28 (no result: SRC1 TRFRET art, SRC3 TRFRET art) | PPARg SRC2 ag inactive | PPARg SRC1 conf inactive | PPARg SRC3 ag inactive
C=CCn1c(=S)[nH]c2sccc2c1=O	none
N#Cc1c(-c2ccco2)nc(SCC(=O)Nc2ccc(S(N)(=O)=O)cc2)[nH]c1=O	none (no result: SRC1 TRFRET art, SRC3 TRFRET art)
S=c1[nH]nc(-c2ccccc2)o1	PPARg SRC3 recr 71, SRC2 TRFRET art 2863, PPARg SRC-2 ag 67, PPARg SRC-1 ag 56 (no result: SRC1 TRFRET art, SRC3 TRFRET art) | PPARg SRC2 ag 52 | PPARg SRC1 conf 37 | PPARg SRC3 ag 35
CCOC(=O)C1CCCN(CC(=O)Nc2c(C(=O)OC)[nH]c3ccc(Br)cc23)C1 (stereo unspecified)	PPARg SRC3 recr 42, SRC2 TRFRET art 2688, PPARg SRC-2 ag 40, PPARg SRC-1 ag 26 (no result: SRC1 TRFRET art, SRC3 TRFRET art) | PPARg SRC2 ag 34 | PPARg SRC1 conf 23 | PPARg SRC3 ag 24
Cc1ccc(Sc2c(O)c3ccccc3n(C)c2=O)cc1	SRC2 TRFRET art 2048, PPARg SRC-2 ag 26, PPARg SRC-1 ag 24, SRC3 TRFRET art 2226 | PPARg SRC2 ag 22 | PPARg SRC1 conf inactive | PPARg SRC3 ag inactive
Cc1nn(CCc2nc(-c3ccco3)cs2)c2[nH]c(=O)cc(C(F)(F)F)c12	SRC3 TRFRET art 2055
CCCCc1cc(=O)oc2cc(O)cc(O)c12	SRC1 TRFRET art 2687, SRC2 TRFRET art 2054, PPARg SRC-1 ag 28 | PPARg SRC2 ag inactive | PPARg SRC1 conf inactive | PPARg SRC3 ag inactive
CC(C)C(NC(=O)OC(C)(C)C)C(=O)N1CCCC1C(=O)NC(Cc1ccccc1)C(N)=O (stereo unspecified)	none (no result: SRC1 TRFRET art, SRC3 TRFRET art)
Cc1ccc(C=Nc2ccc(N(C)C)cc2)o1	PPARg SRC3 recr 102, SRC2 TRFRET art 3126, PPARg SRC-2 ag 102, PPARg SRC-1 ag 65 (no result: SRC1 TRFRET art, SRC3 TRFRET art) | PPARg SRC2 ag inactive | PPARg SRC1 conf inactive | PPARg SRC3 ag inactive
Cc1ccc(OCCC(=O)OCC(=O)Nc2cc(S(=O)(=O)N(C)C)ccc2C)cc1	none
O=C1C(=O)c2ccc(-c3ccccc3)cc2-c2ccccc21	none (no result: SRC1 TRFRET art, SRC3 TRFRET art)
Cc1csc(-c2cnn(-c3ccccc3)c2NC(=O)c2ccc(C(F)(F)F)cc2)n1	none (no result: SRC1 TRFRET art, SRC3 TRFRET art)
COc1cc(C(=O)Nc2nnc(-c3sccc3C)s2)cc(OC)c1OC	PPARg SRC-2 ag 24, PPARg SRC-1 ag 29 (no result: SRC1 TRFRET art, SRC3 TRFRET art) | PPARg SRC2 ag 55 | PPARg SRC1 conf 43 | PPARg SRC3 ag 37
CCN(CC)S(=O)(=O)c1ccc(C(=O)NCc2ccc3c(c2)cc(C)n3C)cc1	PPARg SRC3 recr 49, SRC2 TRFRET art 4972, PPARg SRC-2 ag 75, PPARg SRC-1 ag 26 (no result: SRC1 TRFRET art, SRC3 TRFRET art) | PPARg SRC2 ag 158 | PPARg SRC1 conf 120 | PPARg SRC3 ag 102
Cc1cc(/C=C2/NC(=O)N(Cc3ccccc3F)C2=O)c(C)n1C	PPARg SRC-2 ag 22.6
Cc1ccc(OCC(=O)NNC(=O)CSc2ncnc3sc(C)c(C)c23)cc1	none
CNC(=O)NC(=O)CSc1nc(-c2cccs2)c(C#N)c(=O)[nH]1	PPARg SRC3 recr 31, SRC1 TRFRET art 3256, SRC2 TRFRET art 3062, PPARg SRC-2 ag 56, PPARg SRC-1 ag 41, SRC3 TRFRET art 2978 | PPARg SRC2 ag 43 | PPARg SRC1 conf 29 | PPARg SRC3 ag 30
O=c1cc(-c2ccc3c(c2)OCO3)oc2ccccc12	SRC1 TRFRET art 2778, SRC2 TRFRET art 2211, PPARg SRC-2 ag 27, PPARg SRC-1 ag 33 | PPARg SRC2 ag inactive | PPARg SRC1 conf inactive | PPARg SRC3 ag inactive
CC(=O)c1cc(NC(=O)c2cccc(C(F)(F)F)c2)c(=O)oc1/C=C/N(C)C	none (no result: SRC1 TRFRET art, SRC3 TRFRET art)
Cc1ccc(NC(=O)CN(C)C(=S)NC2CC2)cc1	PPARg SRC-1 ag 26
CCN(CC)C(=O)CSc1nc2ncccc2[nH]1	PPARg SRC3 recr 32 (no result: SRC1 TRFRET art, SRC3 TRFRET art)
Cc1cc2cc3c(cc2nc1SCc1ccc(C(=O)O)cc1)OCCO3	none
O=C(Nc1ccc2oc(-c3ccccc3)nc2c1)c1ccccc1F	none (no result: SRC1 TRFRET art, SRC3 TRFRET art)
CCCCc1nc2sc3c(SCC(=O)NCc4ccco4)ncnc3c2c2c1CCC2	PPARg SRC-1 ag 22 (no result: SRC1 TRFRET art, SRC3 TRFRET art) | PPARg SRC2 ag 38 | PPARg SRC1 conf 26 | PPARg SRC3 ag 26
S=c1[nH]nc(-c2cc(-c3ccco3)[nH]n2)n1-c1ccccc1	PPARg SRC3 recr 27 (no result: SRC1 TRFRET art, SRC3 TRFRET art) | PPARg SRC2 ag 23 | PPARg SRC1 conf inactive | PPARg SRC3 ag inactive
CC(Cc1n[nH]c(=S)o1)c1ccccc1 (stereo unspecified)	none
Cc1sc(NC(=S)Nc2ccc(F)cc2)c(C(N)=O)c1C	PPARg SRC-1 ag 25 | PPARg SRC2 ag 26 | PPARg SRC1 conf inactive | PPARg SRC3 ag inactive
COc1ccc(/C=C(/C#N)C(=O)Nc2ccccc2C)cc1C(=O)O	none
Cc1ccc(-n2c(-c3ccccc3)n[nH]c2=S)cc1	PPARg SRC3 recr 27, SRC2 TRFRET art 2299, PPARg SRC-2 ag 35, PPARg SRC-1 ag 20 (no result: SRC1 TRFRET art, SRC3 TRFRET art) | PPARg SRC2 ag 35 | PPARg SRC1 conf 28 | PPARg SRC3 ag 26
CSc1ccccc1-c1n[nH]c(=S)o1	PPARg SRC3 recr 44, SRC1 TRFRET art 4008, SRC2 TRFRET art 3652, PPARg SRC-2 ag 96, PPARg SRC-1 ag 70, SRC3 TRFRET art 3610 | PPARg SRC2 ag 51 | PPARg SRC1 conf 33 | PPARg SRC3 ag 34
Cc1cccc(NC(=O)CSc2c3c(nc4ccccc24)CCC3)n1	none
CN1CCc2c(sc3c2C(=O)NC(c2cccs2)N3)C1 (stereo unspecified)	none (no result: SRC1 TRFRET art, SRC3 TRFRET art)
Cc1ccccc1-c1n[nH]c(=S)o1	PPARg SRC3 recr 79, SRC2 TRFRET art 3075, PPARg SRC-2 ag 67, PPARg SRC-1 ag 46 (no result: SRC1 TRFRET art, SRC3 TRFRET art) | PPARg SRC2 ag 50 | PPARg SRC1 conf 34 | PPARg SRC3 ag 36
